Source: PubChem BioAssay (several laboratories)
CYP2C9 act = human CYP2C9 activators, primary screen, biochemical, luminescence; Cytochrome P450 2C9 (Homo sapiens), P11712; recombinant CYP2C9, luciferin-H conversion; stronger effect = higher value; factor 1 = untreated enzyme, 0 = blocked; activation factor at 5 µM; 96,000 compounds, 1.4% hits;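 active = activation factor of 2 or more for CYP2C9 at a 5 µM dose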;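 also: 0 = sulfaphenazole-blocked wells and 1 = vehicle-only wells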
PostGolgi yeast = phenotypic screen on post-Golgi transport, primary screen. inhibition, % at 10 µM. 98,000 compounds, 0.9% hits. post-Golgi transport phenotypic cell assay;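 also: yeast cells grown in 1536-well plates; yeast grown about 18 h at 30C before absorbance read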
CYP2C19 inhib = blockers of cytochrome P450 2C19 activity – biochemical, luminescence, ADME assay, primary screen; P33261; CYP2C19 Supersomes, luciferin-H EGE luminescence, 30 min; inhibition, % at 5 µM; 96,000 compounds, 21% hits;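 active = CYP2C19 inhibition above a set limit at 5 µM in the primary screen, cut at about 50% in these data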;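 also: plate controls were negative control wells for no effect and 2.5 mM tranylcypromine positive control for full effect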
Target sequence (P33261 whole entry, looked up): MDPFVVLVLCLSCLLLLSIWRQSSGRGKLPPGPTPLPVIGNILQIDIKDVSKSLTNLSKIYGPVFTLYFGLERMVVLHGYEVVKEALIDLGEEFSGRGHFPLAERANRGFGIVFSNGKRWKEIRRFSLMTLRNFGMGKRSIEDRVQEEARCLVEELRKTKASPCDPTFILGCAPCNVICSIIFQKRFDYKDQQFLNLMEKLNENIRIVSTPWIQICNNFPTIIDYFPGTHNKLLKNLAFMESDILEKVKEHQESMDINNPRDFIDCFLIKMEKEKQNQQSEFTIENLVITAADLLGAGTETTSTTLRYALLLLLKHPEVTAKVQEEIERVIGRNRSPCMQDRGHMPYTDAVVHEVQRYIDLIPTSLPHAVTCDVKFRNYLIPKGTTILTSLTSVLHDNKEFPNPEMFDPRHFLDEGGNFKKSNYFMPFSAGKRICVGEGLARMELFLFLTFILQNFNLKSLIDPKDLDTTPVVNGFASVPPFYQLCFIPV
PostGolgi ctrl = growth inhibition of yeast control strain, primary screen, counter-screen for post-Golgi transport modulator project; inhibition, % at 10 µM; 98,000 compounds, 5% hits; efflux-deficient yeast background strain, growth absorbance A615, 16 h; AID 738, 2007
CYP2C19 activ = human CYP2C19 activators, primary screen, biochemical, luminescence; AID 1025, 2008; recombinant CYP2C19, luciferin-H EGE luminescence; stronger effect = higher value; 0 = fully inhibited enzyme, 1 = untreated enzyme; activation factor at 5 µM; 96,000 tested, under 10 active; Cytochrome P450 2C19 (Homo sapiens), P33261;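 active = activation factor of at least 2 at 5 µM in the primary screen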;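 also: 0 = wells with 2.5 mM tranylcypromine and 1 = vehicle-only wells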
CYP2C9 inhib = blockers of cytochrome P450 2C9 activity – biochemical, luminescence, ADME assay, primary screen | P11712 | 96,000 compounds, 20% hits | CYP2C9 Supersomes, luciferin-H conversion | inhibition, % at 5 µM;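 active = blocking of liver enzyme CYP2C9 beyond about 50% at 5 µM, limit read from the data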
The depositor's hits bear a star; / = not tested or not shown. A selection: hits, their analogues and other compounds. The true share with any hit is near 32%. Rule as the data show it, unless noted: active = inhibition above about 30%; inactive = the rest.

SMILES | CYP2C9 act | PostGolgi yeast | CYP2C19 inhib | PostGolgi ctrl | CYP2C19 activ | CYP2C9 inhib
C=C(C)COc1ccc(-c2n[nH]c(C)c2Oc2ccccc2OC)c(O)c1 | 0.2 | 0.3 | 81.0* | 16.7 | 0.2 | 80.6*
O=C(Nc1ccc(Cl)cc1)c1cccs1 | 1 | 23.2 | 19.6 | 15.2 | 0.8 | -4.2
COc1ccc(C)cc1C(=O)C1CC(C(=O)O)C(C)(C)C1C (centres undefined) | 0.8 | -12.9 | 5.1 | 8.1 | 0.9 | 20.8
O=C(/C=C\NCC(=O)c1ccccc1)c1ccc(F)cc1 | 1.1 | 17.4 | 56.4* | -4.0 | 0.4 | -5.0
CCC(C)NC(=O)c1cn(C)c(=O)c2cc(OC)c(OC)cc12 (centres undefined) | 1.1 | -3.1 | 41.1 | 8.0 | 0.6 | -5.1
CSCCC1NC(=O)NC1=O (centres undefined) | 1.2 | -5.6 | -10.0 | 24.6 | 1.1 | -15.2
CCn1nnnc1-c1ccc(OC)c(S(=O)(=O)NCc2ccccc2)c1 | 0.7 | -4.5 | 35.8 | 11.6 | 0.6 | 28.1
Cc1ccc2[nH]c(=O)c(CN(C)C(=O)c3ccccn3)cc2c1 | 1.1 | -2.7 | -9.9 | -10.2 | 1.1 | -11.9
Cc1c(NC(=O)COc2ncnc3ccccc23)c(=O)n(-c2ccccc2)n1C | 1 | -4.2 | -4.1 | -2.9 | 1 | 2.0
CN1CCN(C2CCCCCC2)CC1 | / | 7.3 | / | 14.4 | / | /
COc1ccc(S(=O)(=O)N(C)CC(=O)Nc2ccccc2SC)cc1Cl | 2.9* | 5.6 | 31.4 | 22.0 | 0.7 | -188.0
Cn1c(SCC(=O)OCC(=O)c2ccccc2)nnc1-c1cccs1 | 0.8 | 6.5 | 27.3 | 0.8 | 0.7 | 20.7
O=C(Nc1cccc(S(=O)(=O)c2cccc(NC(=O)C3CC3)c2)c1)C1CC1 | 0.4 | 4.6 | 99.2* | 25.2 | 0 | 59.6*
COc1ccc(OC)c(S(=O)(=O)Nc2ccc3oc4c(c3c2)C(=O)CCC4)c1 | 0.1 | 7.8 | 57.0* | 10.6 | 0.4 | 93.7*
O=C(C1CC1)N(Cc1ccco1)c1nc(-c2ccccc2)cs1 | 0.7 | -7.7 | 21.7 | 28.9 | 0.8 | 34.0
CCn1c(SCC(=O)c2[nH]c(C)c(C(C)=O)c2C)nnc1-c1ccncc1 | 0.9 | -7.8 | 66.5* | 1.8 | 0.3 | 8.0
CCN(CC)S(=O)(=O)c1cccc(-c2nnc(SCc3ncc(-c4ccccc4)o3)n2C)c1 | 0.5 | -3.6 | 37.8 | 11.9 | 0.6 | 50.6*
O=C(Nc1ccc2c(c1)OCO2)c1ccc(S(=O)(=O)NCC2CCCO2)cc1 (centres undefined) | 1 | -10.7 | 0.7 | 7.5 | 1 | 2.2
COc1ccc(-c2ccnc3nc(N4CCN(c5ccccc5)CC4)nn23)cc1 | 0.4 | -1.7 | -10.6 | 53.3* | 1.1 | 60.6*
Cc1nc(CS(=O)(=O)c2ccc(Cl)cc2)cc(Sc2ccc(Cl)cc2)n1 | 0.1 | -5.7 | 12.3 | 7.1 | 0.9 | 88.3*
Cc1[nH]c(=O)cc2ccccc12 | 1.1 | -7.8 | 4.9 | 3.4 | 1 | -12.2
Cc1ccc(CNC(=O)CCCC(=O)O)cc1 | 0.9 | -3.6 | -10.9 | 7.5 | 1.1 | 14.5
CCCCCCCCCCCC(=O)N/N=C/c1ccco1 | 0.4 | 16.1 | 25.8 | 10.8 | 0.7 | 55.7*
Cc1cc(NC(=O)C2CC(c3ccc(Cl)cc3)=NO2)no1 (centres undefined) | 0.8 | -2.5 | 16.1 | 0.2 | 0.8 | 20.6
Cc1cc[n+](-c2nc([O-])sc2/C=N/Nc2ccc([N+](=O)[O-])cc2)cc1 | 0.8 | 11.5 | 18.7 | -11.0 | 0.8 | 22.0
SMILES | CYP2C9 act | PostGolgi yeast | CYP2C19 inhib | PostGolgi ctrl | CYP2C19 activ | CYP2C9 inhib
CCOC(=O)c1c(-c2ccc(Cl)cc2)cn2ccccc12 | 0.9 | 18.7 | 25.8 | 0.8 | 0.7 | 10.8
Cc1ccc(F)c(NC=C2C(=O)OC(C)(C)OC2=O)c1 | 1.1 | / | 8.6 | / | 0.9 | -7.6
Cc1cc(Cl)ccc1OCc1nc(-c2ccc(O)cc2)n[nH]1 | 0.1 | 5.5 | 96.8* | 96.2* | 0 | 93.8*
COc1ccc(C2CC(=O)c3c(ccc4ccccc34)N2)cc1OC (centres undefined) | 0.7 | -0.8 | 14.0 | 2.8 | 0.9 | 31.7
O=C(Cc1ccccc1)N/N=C/c1ccc(OCC(=O)Nc2ccccc2)cc1 | 0.9 | -4.8 | -5.6 | -4.0 | 1.1 | 9.1
COc1ccc(CCNC(=O)c2ccc(CS(=O)(=O)c3ccc(C)cc3)o2)cc1OC | 0.2 | -5.8 | 17.8 | -2.7 | 0.8 | 83.2*
CCOC(=O)N1CCN(C(=O)CSCc2nc(-c3ccccc3C)oc2C)CC1 | 0.6 | -1.0 | 58.9* | 14.8 | 0.4 | 36.2
Cc1ccc(-c2ccc(/C=N/N3C(=O)C4C5C=CC(C6CC56)C4C3=O)o2)c([N+](=O)[O-])c1 (centres undefined) | 0.9 | -7.6 | 9.7 | 7.0 | 0.9 | 11.3
O=C(CC1N=C2c3ccccc3N=C(SCc3ccc(Cl)cc3)N2C1=O)NCc1ccco1 (centres undefined) | 0.3 | -2.7 | 5.1 | 36.6* | 0.9 | 72.2*
C=CCn1c(SCC(=O)NC2CCS(=O)(=O)C2)nc2scc(C3CC3)c2c1=O (centres undefined) | 0.3 | 14.6 | 35.7 | -2.8 | 0.6 | 72.1*
Cc1ccc2c(c1)nnn2C1CCN(CC(=O)Nc2ccccc2N2CCOCC2)CC1 | 0.3 | 6.0 | 71.2* | 15.8 | 0.3 | 74.7*
CCN(CC)c1ccc(N2C(=O)c3ccccc3C2=O)cc1 | 1.2 | -1.6 | -18.6 | -3.3 | 1.2 | -19.1
Cc1nc2c(C(=O)N3CCCC3)cnn2c(C)c1Cc1c(F)cccc1Cl | 1.2 | -5.0 | 53.6* | 1.8 | 0.5 | -20.4
COCCN(CCOC)Cc1c(C)[nH]c2ccccc2c1=O | 0.7 | 1.0 | 64.8* | -6.0 | 0.4 | 35.0
Cc1ccc(C(=O)C2COC(=O)C2)cc1 (centres undefined) | 1.1 | 4.0 | -0.2 | -2.7 | 1 | -6.8
CC1Sc2ccccc2N(CC(=O)N(C(C)C)C(C)C)C1=O (centres undefined) | 1.1 | 10.6 | 26.3 | 13.9 | 0.7 | -5.0
N#CC(c1cccc(Cl)c1)c1ncc(C(F)(F)F)cc1Cl (centres undefined) | 0.6 | 8.0 | 88.8* | 11.5 | 0.1 | 41.1
CCCn1cc(SCC(=O)NCc2ccco2)c2ccccc21 | 1.8 | 6.4 | 51.5* | 3.9 | 0.5 | -79.2
C1=C(CCNC2=NCCCCC2)CCCC1 | 1 | -1.8 | 12.4 | 31.9* | 0.9 | 1.4
CCOC(=O)c1cnn(-c2nc(-c3ccccc3)cs2)c1C(F)(F)F | 0.1 | 12.0 | 42.6 | 14.9 | 0.6 | 87.8*
N#CCSc1nc2ccc(N3CCCCC3)cc2c(=O)n1Cc1ccccc1 | 0.5 | 9.6 | 29.4 | 21.5 | 0.7 | 49.7
CCCCC(O)(CCN1CCOCC1)c1ccc(Cl)cc1 (centres undefined) | 0.8 | 9.3 | 38.2 | -3.2 | 0.6 | 21.5
O=[N+]([O-])c1ccc(N2CCCC2)cc1NC(c1ccccc1)c1ccccc1 | 0.7 | -0.8 | 9.3 | 12.3 | 0.9 | 29.6
CCOC(=O)c1sc(NC(=O)c2cc(-c3ccccc3)nc3ccccc23)c(C#N)c1C | 0.5 | -10.7 | 4.6 | 8.8 | 1 | 49.0
CC(C)OC(=O)C1=C(N)N2C(=O)CSC2=C(C(=O)OC(C)C)C1 | 0.9 | 8.4 | 36.2 | 5.0 | 0.6 | 11.9
